ID4 SMM – binders of human ID4 protein. P47928. small molecule microarray, Flag-ID4 binding, fluorescence F/B. calls only. 31,000 compounds, 1.2% hits; call rule not given here;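 further: a binder raises fluorescence above local background on the spot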
Target sequence (P47928 whole entry, looked up): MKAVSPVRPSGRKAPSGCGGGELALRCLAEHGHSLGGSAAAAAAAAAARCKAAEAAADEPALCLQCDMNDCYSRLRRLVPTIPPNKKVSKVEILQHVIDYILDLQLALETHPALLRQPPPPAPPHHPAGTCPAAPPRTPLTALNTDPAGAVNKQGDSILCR
The depositor's hits bear a star; i = inactive; + = active, no number. The full list was thinned out, with hits kept by preference.

SMILES | ID4 SMM
CCOc1ccc(NC(=O)CSc2ncccn2)cc1 | i
COc1c(O[C@@H]2O[C@H](CO[C@H]3OC[C@](O)(CO)[C@H]3O)[C@@H](O)[C@H](O)[C@H]2O)cc2occ(-c3ccc(O)cc3)c(=O)c2c1O | i
Cc1cc(C)c(C)c(S(=O)(=O)NCC(=O)Nc2ccc3c(c2)OCCO3)c1C | i
C[C@@H]1CN([C@H](C)CO)C(=O)c2cc(NC(=O)CCCN(C)C)ccc2O[C@H]1CN(C)C(=O)Nc1cccc2ccccc12 | i
COC(=O)Cc1c(C)nc2nc(NCc3ccccc3)[nH]n2c1=O | i
CCOC(=O)C1=C(C)Nc2ncnn2C1c1ccccc1[N+](=O)[O-] (stereo not given) | i
CNC[C@H]1Oc2ccc(NC(=O)Nc3ccc4c(c3)OCO4)cc2C(=O)N([C@@H](C)CO)C[C@@H]1C | i
Cc1ccc(NC(=O)CSc2nnnn2-c2ccc(F)cc2)cc1C | i
CNC[C@@H]1OCCCC[C@@H](C)Oc2ccc(NS(=O)(=O)c3cccs3)cc2C(=O)N([C@@H](C)CO)C[C@H]1C | +
Cc1ccc(C)c(NC(=O)CN(c2cccc(F)c2)S(C)(=O)=O)c1 | i
O=C(CSc1nc2ccccc2c(=O)n1Cc1ccccc1)c1cc2ccccc2o1 | i
C=C[C@@]1(C)C[C@@]2(OC[C@@]3(C)O[C@@H]23)Oc2c1c(=O)oc1cccc(C)c21 | i
C[C@@H]1CN([C@H](C)CO)C(=O)c2cc(NS(C)(=O)=O)ccc2O[C@H]1CN(C)C | i
C[C@@H]1CCCCO[C@H](CN(C)S(=O)(=O)c2cn(C)cn2)[C@H](C)CN([C@H](C)CO)C(=O)c2cc(NS(C)(=O)=O)ccc2O1 | +
CNC[C@H]1OCCCC[C@@H](C)Oc2ccc(NC(=O)Nc3ccc4c(c3)OCO4)cc2C(=O)N([C@@H](C)CO)C[C@H]1C | +
COc1ccc(CC(=O)n2nc(-c3ccc(Cl)cc3)nc2NCc2ccco2)cc1OC | i
COC(=O)[C@H]1CC[C@H](OC(C)=O)[C@]2(C)CC[C@@H](C(C)C)[C@@H](OC(=O)/C=C/c3ccccc3)C12 (stereo not given in full) | i
O=C(CSc1oc(-c2ccccc2)nc1S(=O)(=O)c1ccccc1)Nc1ccc(F)cc1 | i
COc1cc([C@@H]2C3C=C([C@H]4Oc5cc(O)cc(O)c5C(=O)[C@@H]4O)[C@H]4[C@@H]2COC4(O)C3=O)ccc1O | i
NS(=O)(=O)c1ccc(NC(=S)NCCc2c[nH]c3ccccc23)cc1 | i
CC/C=C\C/C=C\C/C=C\CCCCCCCCCCCC(=O)O | i
CCCN(C)C[C@H]1Oc2ncc(-c3cccc(C(=O)N(C)C)c3)cc2C(=O)N([C@H](C)CO)C[C@H]1C | i
COc1ccc2nc(Nc3nc(CSc4ccc(Cl)cc4)cc(=O)[nH]3)nc(C)c2c1 | i
CC(=O)c1ccc(N2CCN(C(=S)Nc3ccc(S(=O)(=O)Nc4ncccn4)cc3)CC2)cc1 | i
C[C@H]1CCCCO[C@@H](CN(C)C)[C@@H](C)CN([C@@H](C)CO)C(=O)c2cc(NC(=O)Nc3ccc4c(c3)OCO4)ccc2O1 | i
SMILES | ID4 SMM
C[C@H](CO)N1C[C@H](C)[C@@H](CN(C)Cc2ccccc2F)Oc2ncc(C3=CCCCC3)cc2C1=O | i
CN1CCN(C(=O)C2=C[C@@H](c3ccc4c(c3)OCO4)C[C@@H](OCCCCO)O2)CC1 | +
C[C@@H]1CCCCO[C@@H](CN(C)S(=O)(=O)c2cn(C)cn2)[C@@H](C)CN([C@H](C)CO)C(=O)c2cc(NS(C)(=O)=O)ccc2O1 | i
CCCn1c2ccccc2c2nnc(SCC(=O)O)nc21 | i
c1ccc2c(c1)[nH]c1nc(SCCN3CCCCC3)nnc12 | i
CSc1cccc(NC(=O)CSc2nnc(-c3cccc(C)c3)o2)c1 | i
CCOc1ccc2nc(SCC(=O)Nc3ccc(Br)cc3F)sc2c1 | i
CNC[C@@H]1Oc2ccc(NC(=O)Nc3c(C)noc3C)cc2CC(=O)N([C@H](C)CO)C[C@H]1C | +
COc1ccc(NC(=O)CSc2nc3ccccc3c(=O)n2-c2ccc(C)cc2)c(OC)c1 | i
CCNC(=O)c1c(NC(=O)COc2ccc(Cl)cc2Cl)sc2c1CCCC2 | i
COc1ccc2nc(NC3=NC(c4ccccc4)CC(=O)N3)nc(C)c2c1 (stereo not given) | +
Cc1ccc(Nc2nc(N)nc(CN3CCN(C(c4ccccc4)c4ccccc4)CC3)n2)cc1 | i
COc1ccc(OC)c(N(CC(=O)Nc2cccc(Cl)c2C)S(C)(=O)=O)c1 | i
Cn1c(SCC(=O)N2CCN(Cc3ccccc3)CC2)nnc1-c1ccncc1 | +
COc1ccc(NC(=O)COc2c(Cl)c(C)c(Cl)c(C)c2Cl)cc1[N+](=O)[O-] | i
CNC[C@@H]1Oc2ccc(NS(=O)(=O)c3ccccc3)cc2CC(=O)N([C@@H](C)CO)C[C@@H]1C | i
Cc1cc(C(F)(F)F)nn1CCCNC(=O)c1cc(-c2cccnc2)nc2ccc(Cl)cc12 | i
O=C(CC1CC1)Nc1ccc2c(c1)[C@@H]1C[C@H](CC(=O)NC3CCCC3)O[C@H](CO)[C@@H]1O2 | +
O=S(=O)(c1ccc2ccccc2c1)N1CCN(Cc2ccc(OCCO)cc2)CC1 | i
COc1ccc(C)cc1N(CC(=O)Nc1ccccc1C(F)(F)F)S(C)(=O)=O | i
C[C@@H]1CN([C@H](C)CO)C(=O)c2cc(NC(=O)CCCN(C)C)ccc2O[C@@H]1CN(C)C(=O)Nc1cccc2ccccc12 | i
CCOc1ccccc1-c1nnc(SCC(=O)Nc2ccc(I)cc2)o1 | i
COc1cc2ncnc(Nc3ccc(Cl)cc3F)c2cc1OC | i
O=C(CSc1nc2ccccc2s1)Nc1cccc(Cl)c1Cl | i
Cc1ccc(-c2cnc3c(c2)C(=O)N([C@H](C)CO)C[C@@H](C)[C@@H](CN(C)C)O3)cc1 | i
SMILES | ID4 SMM
O=C(C1=C[C@@H](c2ccc3c(c2)Cc2ccccc2-3)C[C@@H](OCCCCO)O1)N1CCN(Cc2ccc3c(c2)OCO3)CC1 | i
CNC[C@H]1Oc2ccc(NC(=O)Nc3ccc4c(c3)OCO4)cc2C(=O)N([C@@H](C)CO)C[C@H]1C | +
C[C@H](CCC(=O)O)[C@H]1CC[C@H]2[C@@H]3C(=O)C[C@@H]4CC(=O)CC[C@]4(C)[C@H]3CC(=O)[C@]12C | +
Cc1ccc(NC(=O)CSc2nc3ccccc3s2)cc1C | i
CNC[C@H]1Oc2ccc(NC(=O)c3ccncc3)cc2CC(=O)N([C@@H](C)CO)C[C@@H]1C | i
C[C@@H]1CN([C@@H](C)CO)C(=O)c2cc(NS(C)(=O)=O)ccc2O[C@@H](C)CCCCO[C@@H]1CN(C)C(=O)Nc1ccccc1 | +

Source: PubChem
